Measurements as given in PubChem BioAssay AID1626 (SRMLSC, 2009).
The whole screen tested about 220,000 compounds, of which about 2,000 (0.91%) were called active. Another 2% or so got no clear call; they are omitted. Cut-off read from the data, not from the text of the source: inconclusive = inhibition above about 80% without an active follow-up result; inactive = below that; test concentration not stated here. A selection follows. Entries with a potency or affinity are not part of this list.

Experiment: M. tuberculosis H37Rv growth inhibitors, H37Rv strain (AID 1626);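 note: bacteria incubated seven days before Alamar blue readout; 0% = bacteria only wells and 100% = bacteria with antibiotic wells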
Settings: hits give high values, concentration not given here

| SMILES | inhibition |
| --- | --- |
| Nc1c(C(=O)NC23CC4CC(CC(C4)C2)C3)sc2nc3c(c(C(F)(F)F)c12)CCC3 | -10.2% (inactive) |
| COc1ccc(NC(=O)c2sc3nc(Cc4ccccc4)cc(C(F)(F)F)c3c2N)cc1OC | 7.82% (inactive) |
| CCNC(=S)Nc1sc2c(c1C#N)CCC(C)C2 (configuration not stated) | 9.49% (inactive) |
| CN(C)c1ccc(N2CN=C3SCC(=O)N3C2)cc1 | -6.22% (inactive) |
| Cc1cc(C)cc(N2CN=C3SCC(=O)N3C2)c1 | 4.22% (inactive) |
| O=C1CSC2=NCN(c3ccccc3)CN12 | 5.48% (inactive) |
| Cc1ccc(N2CN=C3SCC(=O)N3C2)cc1C | 73.8% (inactive) |
| O=C1CN(C(=S)Nc2ccc(OC(F)F)cc2)CCN1 | 5.94% (inactive) |
| CCOc1cc(C=O)cc(Br)c1OCC(N)=O | -0.11% (inactive) |
| COc1ccc(/C(O)=C2/C(=O)C(=O)N(CCN3CCOCC3)C2c2cccnc2)cc1OC (configuration not stated) | -6.27% (inactive) |
| Cc1nc(CS(=O)c2ccc(Cl)cc2)cc(N2CCOCC2)n1 (configuration not stated) | 5% (inactive) |
| COCc1cc(Sc2ccc(Cl)cc2)nc(C)n1 | 18.1% (inactive) |
| Cc1ccc2nsnc2c1S(=O)(=O)N1CCCC1 | -7.86% (inactive) |
| CCCCCCCCn1c(=O)c(C(=O)OCC)c(O)c2ccccc21 | 7.93% (inactive) |
| CC(C)CCn1c(=O)c(C(=O)Nc2ccccc2S(N)(=O)=O)c(O)c2ccccc21 | -11.9% (inactive) |
| CCOC(=O)Cc1csc(NC(=O)c2c(O)c3c(n(CC(C)C)c2=O)CCCC3)n1 | 71.9% (inactive) |
| CCCCCn1c(=O)c(C(=O)OCC)c(O)c2ccccc21 | -3.26% (inactive) |
| O=c1cc(CN2CCCCC2)nc(C2CC2)[nH]1 | 3.51% (inactive) |
| Cc1ccc(C(=O)Nc2nccc(-c3cccs3)n2)cc1 | -6.72% (inactive) |
| Oc1ccc(-c2nccc(-c3cccs3)n2)cc1 | -3.17% (inactive) |
| Cc1ccc(C(C)C)c(OCC(O)CN2CCN(CCO)CC2)c1 (configuration not stated) | 2.52% (inactive) |
| CN(C)/C=N/c1c(C#N)cnn1C | -9.88% (inactive) |
| O=C(O)c1ccc(CN2C(=O)c3ccccc3S2(=O)=O)cc1 | -3.5% (inactive) |
| N#CC(c1ccccc1)c1ccc2c(C(F)(F)F)cc(C(F)(F)F)nc2n1 (configuration not stated) | -11.8% (inactive) |
| Cc1ccc(C(C#N)c2ccc3c(C(F)(F)F)cc(C(F)(F)F)nc3n2)cc1 (configuration not stated) | 12% (inactive) |

| SMILES | inhibition |
| --- | --- |
| Cc1ccc(-c2nc3cc(N)ccc3o2)c(C)c1 | 8.94% (inactive) |
| Cc1ccc(C)c(-c2nc3cc(N)ccc3o2)c1 | 77.1% (inactive) |
| Cc1ccc2nc(-c3cccnc3)oc2c1 | -9.72% (inactive) |
| Cc1ccc2nc(-c3cc(N)cc(N)c3)oc2c1 | 56.3% (inactive) |
| CCc1ccc2oc(-c3cc(N)ccc3Cl)nc2c1 | 1.18% (inactive) |
| CCc1ccc2oc(-c3cccc(N)c3)nc2c1 | 5.28% (inactive) |
| Nc1ccc2oc(-c3cccc4ccccc34)nc2c1 | 4.7% (inactive) |
| Nc1cccc(-c2nc3cc(S(=O)(=O)c4ccc5oc(-c6cccc(N)c6)nc5c4)ccc3o2)c1 | -1.41% (inactive) |
| CC(C)CNS(=O)(=O)c1ccc(CCC(=O)Nc2cc(Cl)ccc2Oc2ccccc2)cc1 | 9.05% (inactive) |
| CC(=O)Nc1cccc(Cn2cccn2)c1 | -6.83% (inactive) |
| Cc1ccc(C)c(S(=O)(=O)NC(Cc2c[nH]c3ccccc23)C(=O)O)c1 (configuration not stated) | -3.14% (inactive) |
| Cc1ccc(N(C(=O)c2ccncc2)C2C=CS(=O)(=O)C2)cc1 (configuration not stated) | -9.29% (inactive) |
| CCCCCCc1cc2cc(C(=O)NCc3ccccc3)c(=N)oc2cc1O | -13.1% (inactive) |
| CCCCCCc1cc2cc(C(N)=O)c(=N)oc2cc1O | -2.17% (inactive) |
| O=C1N=C(N2CCN(c3cccc4ccccc34)CC2)S/C1=C/c1cccs1 | 85.6% (inactive) |
| O=C1N=C(N2CCN(c3ccccc3)CC2)S/C1=C/c1cccs1 | 50.8% (inactive) |
| CCOc1ccc(NC(=O)NCCN2C(C)CCCC2C)cc1 (configuration not stated) | -2.64% (inactive) |
| N#Cc1c(NC(=O)CSCC(=O)O)sc2c1CCCC2 | -15.3% (inactive) |
| C/C(=N\Nc1nc2ccccc2[nH]1)c1cc2ccccc2o1 | 56.4% (inactive) |
| O=C(Nc1nc2ccccc2[nH]1)c1ccccc1 | 19.3% (inactive) |
| Cc1c(C(=O)Nc2ccncc2)oc2ccccc12 | -1.93% (inactive) |
| COc1ccc2oc(C(=O)Nc3nc4ccccc4[nH]3)c(C)c2c1 | 51.1% (inactive) |
| O=C(/C=C\c1ccc2c(c1)OCO2)Nc1nnc(SCC(=O)OCc2ccccc2)s1 | 20.4% (inactive) |
| CCOc1ccc(OCC)c(S(=O)(=O)NC2CC(C)(C)NC(C)(C)C2)c1 | -3.13% (inactive) |
| COc1cccc(CNC(=O)Cn2nc(-c3ccc(Cl)cc3)ccc2=O)c1 | 4.51% (inactive) |

| SMILES | inhibition |
| --- | --- |
| CCOC(=O)C(C)Sc1nc(=O)n2cc(C)ccc2n1 (configuration not stated) | 3.92% (inactive) |
| Cc1ccc([N+](=O)[O-])cc1NCC(=O)NN | -8.54% (inactive) |
| c1ccc2c(SCc3cn4ccccc4n3)nncc2c1 | -2.83% (inactive) |
| N=C(N)SCc1nc2ccccn2c1Br | -11.2% (inactive) |
| CC(C)c1ccc2c(c1)C(c1cccs1)=NNC(c1ccncc1)=N2 | 0.38% (inactive) |
| COc1ccc(-c2nnc3ccc(SC(C(C)=O)C(C)=O)nn23)cc1OC | 2.29% (inactive) |
| COc1ccc(NC(C)=O)cc1C#N | 0.78% (inactive) |
| NS(=O)(=O)c1ccc(NC=C2C(=O)OC3(CCCCC3)OC2=O)cc1 | 4.66% (inactive) |
| O=C1OC2(CCCCC2)OC(=O)C1=CNc1ccc2c(c1)OCO2 | 55.9% (inactive) |
| COCCCNC(=O)Cn1cc(C(C)=O)c2ccccc21 | -10.3% (inactive) |
| CC1CCCC(NC(=O)COC(=O)[C@@H](NC(=O)c2ccco2)C(C)C)C1C (some centres not stated) | -2.77% (inactive) |
| Cc1ccc(NC(=O)c2cccs2)cc1 | -1.3% (inactive) |
| CCc1cc2cc(C(=O)N3CCN(c4ccccc4)CC3)sc2s1 | 2.92% (inactive) |
| CC(C)(C)c1ccc(C(=O)Nc2ccc(F)cc2)s1 | 12.9% (inactive) |
| CCc1cc2cc(C(=O)Nc3ccccc3F)sc2s1 | 0.32% (inactive) |
| Cc1cc(C(F)(F)F)nc(SCc2ccc(C(=O)O)o2)n1 | -10.7% (inactive) |
| COc1ccc(Cn2c(=S)[nH]c3ccsc3c2=O)cc1 | -1.7% (inactive) |
| O=c1[nH]cc(COCC(F)(F)C(F)(F)C(F)(F)F)c(=O)[nH]1 | 5.87% (inactive) |
| Cc1ccc(S(=O)(=O)N2CCC(C(=O)NNC(=O)c3ccccc3)CC2)cc1 | 0.71% (inactive) |
| C/C(=N\NC(=O)c1cc(-c2ccncc2)nc2ccccc12)c1ccc(OC(F)F)cc1 | 0.28% (inactive) |
| C#CCNC(=O)C1=C[C@H](c2ccc3c(c2)OCO3)C[C@H](OCCCCO)O1 | -6.12% (inactive) |
| CCCCNC(=O)COC(=O)c1c2c(nc3ccccc13)/C(=C/c1cccs1)CC2 | 36.5% (inactive) |
| CCc1cccc(C)c1NC(=O)COC(=O)c1c2c(nc3ccccc13)/C(=C\c1cccs1)CCC2 | 1.95% (inactive) |
| CC(C)CNC(=O)COC(=O)c1c2c(nc3ccccc13)/C(=C/c1cccs1)CC2 | 32.2% (inactive) |
| COc1ccc(NC(=O)COC(=O)c2c3c(nc4ccccc24)CCCC3)cc1 | -13.1% (inactive) |

| SMILES | inhibition |
| --- | --- |
| COc1ccc(-c2[nH]ncc2CN2CCC(N3CCSCC3)CC2)cc1F | -4.08% (inactive) |
| CCOC(=O)C(/C=C(\C#N)C(=O)OCC)=C(/N)N1CCN(c2ccc(OC)cc2)CC1 | 6.53% (inactive) |
| CCOC(=O)C(/C=C(\C#N)C(=O)OCC)=C(/N)N1CCN(c2ccccc2)CC1 | -0.44% (inactive) |
| COc1ccc(C(=O)Nc2ccc(Cl)cn2)cc1Cl | 12.4% (inactive) |
| COC(=O)c1cc(NC(=O)CSc2nc(C)cc(=O)[nH]2)cc(C(=O)OC)c1 | -18.1% (inactive) |
| Cc1ccc(N/C(N)=N/c2nc(C)cc(C)n2)cc1 | -3.3% (inactive) |
| CC(=O)Nc1ccc(N/C(N)=N/c2nc(C)cc(C)n2)cc1 | 4.6% (inactive) |
| Cn1ccnc1Sc1ccc(/C=N/NC(=O)c2ccccc2[N+](=O)[O-])cc1[N+](=O)[O-] | -13.1% (inactive) |
| NC(=O)CSc1nnc(COc2ccccc2)n1CCc1ccccc1 | -4.55% (inactive) |
| Cc1ccc(CNC(=O)C23CN(Cc4ccccc4)CC2C(c2ccc([N+](=O)[O-])cc2)=NO3)cc1 (configuration not stated) | 7.16% (inactive) |
| CCc1c(C)c(C#N)c2nc3ccccc3n2c1N(C)C | -1.31% (inactive) |
| CCCCCc1c(C)c(C#N)c2nc3ccccc3n2c1-n1ccnc1C | -1.65% (inactive) |
| Cc1c(Cc2ccccc2)c(NCCN(C)C)n2c(nc3ccccc32)c1C#N | -1.57% (inactive) |
| Cc1cc(NCCCO)n2c(nc3ccccc32)c1C#N | 1.01% (inactive) |
| COC(=O)c1cc(C(=O)OC)cc(N2C(=O)CN=C2Nc2nc(C)cc(C)n2)c1 | -5.98% (inactive) |
| Cc1cc(C)c(NC(=O)c2c[nH]c(=S)n2-c2ccc(F)cc2)c(C)c1 | -1.12% (inactive) |
| COc1ccc(-c2nc(C#N)c(NCCN(C)C)o2)cc1 | -2.85% (inactive) |
| COc1cccc(-c2csc(N3CCN(C(=O)Nc4ccccc4OC)CC3)n2)c1 | 0.17% (inactive) |
| COc1cccc(-c2csc(N3CCN(C(=O)Nc4ccc(Cl)cc4)CC3)n2)c1 | 80% (inactive) |
| COc1cccc(-c2csc(N3CCN(C(=O)Nc4ccc(F)cc4)CC3)n2)c1 | 20.3% (inactive) |
| COc1cccc(NC(=O)N2CCN(c3nc(-c4cccc(OC)c4)cs3)CC2)c1 | 79.8% (inactive) |
| CCOP(=O)(OCC)C1(O)C(=O)Nc2ccc(Br)cc21 (configuration not stated) | 0.14% (inactive) |
